Screening results as filed in PubChem.
Most compounds without a hit are left out; they make up all but 6.5% or so of the library.
VACV mCherry inh: inhibitors of vaccinia virus infection (mCherry reporter signal). 0.63% of 310,000 active. Vaccinia virus mCherry reporter infection, fluorescence. Potency, µM (titrated, usually from 36.5 µM), for the others: at the top dose activity change, negative = inhibition, most hits filed as inhibitors. AID 720579; calls by dose curve; tested in A549 cells; also: potency is read from the fitted curve at half-maximal effect; nearly all actives have a fitted effect of over 35% in size
HCMV inh: human cytomegalovirus inhibition. HFF cells, HCMV-luciferase reporter, 72 h; hits give low values. activity change, negative = inhibition, % at 57.5 µM. 4.5% of 410,000 active. AID 1259415; in the data active = activity change below about -60%; inconclusive = no clear call, values can overlap the other calls; inactive = above about -39%
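Two-dose cell screen: HFF monolayers treated with compounds and infected with luciferase-expressing HCMV at 1 PFU/cell, 72 h at 37C, then lysed for luciferase measurement.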
Lassa entry inh: Lassa virus entry inhibition; Lassa virus pseudotype entry inhibition, cell reporter; Potency, µM (top dose mostly 37.9 µM), inactives show top-dose activity change, negative = inhibition, hits mostly inhibitors; 1.2% of 300,000 active; AID 540256; calls by dose curve; tested in HEK293 cells; also: potency is read from the fitted curve at half-maximal effect; nearly all actives have a fitted effect of over 50% in size
FMDV antiviral: blocks foot and mouth disease virus | 1.2% of 410,000 active | Potency, µM (top dose mostly 57.9 µM), for the others: top-dose activity change, negative = inhibition, hits mostly inhibitors | FMDV antiviral cell-based qHTS; calls by dose curve; tested in HEK293T cells; also: read-out not given here; potency is read from the fitted curve at half-maximal effect; nearly all actives have a fitted effect of over 45% in size
Vaccinia Venus: inhibitors of vaccinia virus (Venus reporter); Potency, µM (top dose mostly 36.5 µM), for the others: at the top dose activity change, negative = inhibition, most hits filed as inhibitors; Vaccinia virus Venus reporter expression, fluorescence; 0.46% of 330,000 active; calls by dose curve; tested in A549 cells; also: potency is read from the fitted curve at half-maximal effect; nearly all actives have a fitted effect of over 30% in size
Marburg entry inh: blocks Marburg virus binding to or entry into cells. Marburg virus pseudotyped entry inhibition, cell reporter. Potency, µM (highest dose often 37.8 µM), without a hit: at the highest dose activity change, negative = inhibition, actives largely listed as inhibitors. 1.8% of 300,000 active; calls by dose curve; tested in HEK293 cells; also: potency is read from the fitted curve at half-maximal effect
An asterisk follows results filed as active; i = inactive; ? = inconclusive; . = not tested or not shown; [ ] = another dose, or the depositor's remark. % is scaled to controls: 0 for no effect and ±100 for the full control effect.

SMILES | VACV mCherry inh | HCMV inh | Lassa entry inh | FMDV antiviral | Vaccinia Venus | Marburg entry inh
COc1ccc(Cl)cc1NC(=O)Cn1c(=O)n(CCCC(=O)NCCc2ccc(OC)c(OC)c2)c(=O)c2ccccc21 | -22% | -80* | ? | -26% | -7% | ?
COc1ccc(CCNC(=O)C(=O)NCC2CCCN2S(=O)(=O)c2ccccc2)cc1OC (centres undefined) | -29% | -4 | ? | 22µM* | -24% | ?
CC(Cc1ccccc1Sc1ccc(O)cc1)N(C)C (centres undefined) | i[1.46 µM] | . | 2% | -10% | -20% | ?
Cc1nc(NCc2cnn(C)c2)sc1-c1ccn(-c2cccc(F)c2)n1 | -16% | . | . | -12% | -11% | .
CCCCN(C)CCCNC(=O)Cn1ncc2c3ccccc3n(Cc3ccccc3F)c2c1=O | ? | -105* | 20%[46.1 µM] | 0% | ? | 9%[46.1 µM]
Cn1cccc1C(=O)NC(=O)COC(=O)c1ccc(S(C)(=O)=O)c([N+](=O)[O-])c1 | -9% | . | ? | 32µM* | -9% | ?
FC(F)(F)c1nnc2c(Sc3ccccc3)nc3ccccc3n12 | . | -101* | -1% | 31% | . | -5%
Ic1ccc(/C=C2\C=Cc3ccccc32)cc1 | -17% | . | . | . | -8% | .
Clc1ccc(-c2nc(-c3ccccn3)no2)cc1Cl | -1% | 66 | ? | . | -7% | 2.9µM*
CCOC(=O)C1=CN(CC)S(=O)(=O)NC1c1ccc2ccccc2c1 (centres undefined) | -20% | -6 | . | -24% | -7% | .
CCOc1ccc2nc(Nc3nc(CSc4nnnn4-c4ccccc4)cc(=O)[nH]3)nc(C)c2c1 | . | -28 | ? | -7% | . | ?
CC1CCCN(CCCCOc2cccc(Br)c2)C1 (centres undefined) | -16% | -13 | 3.3µM* | -16% | -18% | 2.9µM*
c1cc(-c2ccc3nncn3c2)ccc1CN1CCOCC1 | -14% | 22 | . | -2% | -18% | .
COc1ccc(NC(=O)c2nc(S(=O)(=O)Cc3cccc(C)c3)ncc2Cl)c(OC)c1 | . | -79* | . | 3.2µM* | . | .
CN(Cc1ccco1)Cc1ccc(O)c2ncccc12 | . | . | . | 2% | . | .
CC(=O)c1ccc(NC(=O)c2sc3nc4c(cc3c2N)N2CCC4CC2)cc1 | -12% | -3 | ? | ? | -6% | 29%[46.1 µM]
COC(=O)[C@@H]1Cc2c([nH]c3ccccc23)C(C)(C)N1C(=O)CCl | ? | -99* | 7.9µM* | ? | ? | 7.1µM*
CCOc1ccc(C2Nc3ccccc3-c3nnc(SCc4ccccc4)nc3O2)cc1OC (centres undefined) | 2% | 27 | 6%[46.1 µM] | 26% | -9% | 8%[46.1 µM]
Cc1ccc(S(=O)(=O)NNC(=O)CCC(=O)Nc2ccccc2Cl)cc1 | . | 114 | . | 1% | . | .
COc1c(O)cc2oc3cc(O)c(CC=C(C)C)c(O)c3c(=O)c2c1CC=C(C)C | ? | . | . | -11% | -29% | .
CCC1(C2CCN(C(=O)c3csc(C(C)=O)c3)CC2)NC(=O)N(CCc2scnc2C)C1=O (centres undefined) | -4% | . | . | 6% | 3% | .
C[C@@H]1CN([C@@H](C)CO)C(=O)c2cc(C#CC3CCCCC3)cnc2O[C@@H]1CN(C)S(=O)(=O)c1ccc(F)cc1 | ? | 11 | . | 0% | ? | .
O=S(=O)(c1cccc(Cl)c1)c1nnn2c1nc(NC1CCCC1)c1sccc12 | -11% | -23 | 0%[46.1 µM] | -3% | -18% | .
COc1cccc(CNC(=O)CSc2nnc(C)c3c(C)n(-c4ccccc4)nc23)c1OC | i | -19 | -2%[46.1 µM] | ? | -7% | .
O=C(Nc1ccc(Cc2nc3ccccc3s2)cc1)c1ccncc1 | -24% | -86* | -12%[46.1 µM] | -27% | -17% | ?
SMILES | VACV mCherry inh | HCMV inh | Lassa entry inh | FMDV antiviral | Vaccinia Venus | Marburg entry inh
CN1C(=O)C(C2(O)C(=O)N(Cc3ccccc3)c3cc(F)ccc32)c2ccccc21 (centres undefined) | . | -23 | . | . | . | .
COc1cc(/C=C/C(=O)c2ccccc2O)cc(OC)c1OC | 3% | 16 | . | 32µM* | -11% | .
COc1ccc(-c2csc(Nc3ccc(Oc4ccccc4)cc3)n2)cc1 | 13% | -65* | . | ? | -14% | .
CNC(=S)N(C)[C@H]1c2c(ccc3ccccc23)OC[C@H]1CO | ? | -60* | 21%[46.1 µM] | 0% | -18% | 5%[46.1 µM]
COc1ccc(OC)c(NC(=O)Nc2c(O)ccc3ccccc23)c1 | . | 17 | . | 21% | . | .
Cc1ccc(S(=O)(=O)Cc2cc(F)c([N+](=O)[O-])cc2[N+](=O)[O-])cc1 | 2.8µM* | . | -21%[46.1 µM] | -41% | ? | ?
